# Activity calls are given as the source filed them. Unless noted, how the calls were made is not given here.
# What was measured:
# [1] = system: Wnt5a (protein binding on small-molecule microarray); test: Wnt5a binders on small-molecule microarray, primary screen, biophysical, 635/667 nm fluorescence (AID 1142); settings: 635 nm fluorescence, higher = more signal;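 further: fluorescence read at 667 nm with signal to noise per printed feature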
# [2] = cell viability in Huh7 cells, primary screen, cytotoxicity control for HCV replication inhibitor project, CellTiter-Glo luminescence, basal, 48 h (AID 1143); settings: Huh7 HCV replicon, higher = more signal, called active from +8 up or from −8 down;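 further: Huh7 hepatoma cells carrying a hepatitis C replication reporter with no stimulus; test concentration not given here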
# [3] = P. aeruginosa biofilm formation inhibitors, primary screen, PAO1 strain, BacTiter-Glo luminescence, LB-PBS (AID 1144); settings: 12 h, higher = more signal
# [4] = CREB reporter modulators without forskolin, primary screen, cell-based, PC12, CRE-LacZ reporter, unstimulated (AID 1145); settings: no forskolin, luminescence, 4.5 h, higher = more signal, called active from +8 up or from −8 down
# [5] = CREB reporter modulators under forskolin, primary screen, cell-based, PC12, CRE-LacZ reporter, forskolin-stimulated (AID 1146); settings: luminescence, 4.5 h, higher = more signal, called active from +8 up or from −8 down;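 further: PC12 cells with 6xCRE LacZ reporter stimulated by forskolin 10 µM; beta-galactosidase reporter signal reflecting CREB driven transcription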
# [6] = molecular target: Streptavidin (Streptomyces avidinii) (UniProt P22629); test: streptavidin binders on small-molecule microarray, primary screen, artefact control for SMM compound annotation, biophysical, 635/667 nm fluorescence (AID 1147); settings: streptavidin binding, higher = more signal;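 further: signal reflects streptavidin binding to arrayed compounds as a control protein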
# [7] = small-molecule binders of probe aInhba, primary screen, biochemical, small-molecule microarray, 635/667 nm fluorescence (AID 1148); settings: higher = more signal;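 further: score merges 667nm spot fluorescence with signal-to-noise for antibody binding to printed compounds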
# [8] = molecular target: Torsin-1A (Homo sapiens) (UniProt O14656); test: torsin A binders from cell lysate, primary screen, small-molecule microarray, wild-type, 635/667 nm (AID 1149); settings: COS7 hTOR1A-WT lysate, 635 nm fluorescence, higher = more signal
# [9] = molecular target: Torsin-1A (Homo sapiens) (UniProt O14656); test: small-molecule binders of mutant TOR1A in lysate, primary screen, cell lysate, small-molecule microarray, COS7 lysate, 635/667 nm fluorescence (AID 1150); settings: COS7 hTOR1A mutant lysate, 635 nm fluorescence, higher = more signal;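 further: score pools 667 nm emission and signal to noise measuring lysate protein binding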
# [10] = system: Sonic hedgehog protein (Shh); test: small-molecule binders of Shh protein, primary screen, biochemical, small-molecule microarray, 635/667 nm fluorescence (AID 1151); settings: small-molecule microarray binding, 635 nm fluorescence; higher = more signal;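 further: Shh protein binding to compounds spotted on small-molecule microarray slides; score combines spot fluorescence intensity with signal-to-noise across triplicate slides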
# [11] = E. coli DRC41 culture turbidity changes, primary screen, E. coli filamentation inducer project, strain DRC41, OD650, 48 h (AID 1152);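 further: E. coli MC1000 strain DRC41 lacking acrAB efflux pump and sulA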; settings: E. coli DRC41 (acrAB sulA), higher = more signal, called active from +8 up or from −8 down
# [12] = small-molecule binders of probe aLefty1, primary screen, biochemical, small-molecule microarray, 635/667 nm fluorescence (AID 1153); settings: higher = more signal;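 further: score merges spot fluorescence with signal-to-noise ratio from the scanned slide images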
# [13] = PSAC antagonists in infected red cells, primary screen, cell-based, P. falciparum Indochina, OD700, 1 h (AID 1154); settings: P. falciparum Indochina infected RBC osmotic lysis, higher = more signal, called active from +8 up or from −8 down
# [14] = PSAC antagonists in infected red cells, primary screen, cell-based, P. falciparum Indochina, OD700, 2 h (AID 1155);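 further: lysis reports solute entry through the parasite surface anion channel PSAC; channel blockers reduce lysis of infected cells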; settings: P. falciparum Indochina infected erythrocytes, osmotic lysis OD700; higher = more signal, called active from +8 up or from −8 down
# [15] = osmotic lysis modulators in infected erythrocytes, primary screen, PSAC antagonist project, cell-based, P. falciparum Indochina, OD700, 3 h (AID 1156); settings: higher = more signal, called active from +8 up or from −8 down
# [16] = PSAC antagonists in infected red cells, primary screen, cell-based, P. falciparum Indochina, OD700, 18 h (AID 1157); settings: P. falciparum Indochina infected erythrocytes, osmotic lysis OD700, 18 h; higher = more signal, called active from +8 up or from −8 down
# [17] = modulators of S6 phosphorylation in cells, primary screen, cell-based, A549, cytoblot, luminescence, serum-stimulated (AID 1158); settings: A549 phospho-S6 cytoblot, 5 h, higher = more signal;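 further: serum-stimulated A549 lung adenocarcinoma cells; signal is phosphorylated S6 detected by cytoblot immunostaining with HRP secondary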
# [18] = molecular target: NADPH oxidase 2 (Homo sapiens) (UniProt P04839); test: NOX2-dependent H2O2 signal modulators, primary screen, NOX inhibitor project, cell-based, HEK293-NOX2, PMA-stimulated, Amplex Red fluorescence (AID 1159); settings: 45 min, higher = more signal, called active from +8 up or from −8 down; further: test concentration not given here
# [19] = molecular target: NADPH oxidase 4 (Homo sapiens) (UniProt Q9NPH5); test: NOX4-dependent H2O2 signal modulators, primary screen, NOX inhibitor project, cell-based, HEK293-NOX4, tetracycline-induced, Amplex Red fluorescence (AID 1160); settings: 45 min, higher = more signal, called active from +8 up or from −8 down
# [20] = molecular target: NADPH oxidase 5 (Homo sapiens) (UniProt Q96PH1); test: NOX5-dependent H2O2 signal modulators, primary screen, NOX inhibitor project, cell-based, HEK293-NOX5, Amplex Red fluorescence (AID 1161); settings: HEK293-NOX5, ionomycin, 45 min, higher = more signal
# Sequence of NADPH oxidase 5 (Homo sapiens) (Q96PH1 whole entry, looked up): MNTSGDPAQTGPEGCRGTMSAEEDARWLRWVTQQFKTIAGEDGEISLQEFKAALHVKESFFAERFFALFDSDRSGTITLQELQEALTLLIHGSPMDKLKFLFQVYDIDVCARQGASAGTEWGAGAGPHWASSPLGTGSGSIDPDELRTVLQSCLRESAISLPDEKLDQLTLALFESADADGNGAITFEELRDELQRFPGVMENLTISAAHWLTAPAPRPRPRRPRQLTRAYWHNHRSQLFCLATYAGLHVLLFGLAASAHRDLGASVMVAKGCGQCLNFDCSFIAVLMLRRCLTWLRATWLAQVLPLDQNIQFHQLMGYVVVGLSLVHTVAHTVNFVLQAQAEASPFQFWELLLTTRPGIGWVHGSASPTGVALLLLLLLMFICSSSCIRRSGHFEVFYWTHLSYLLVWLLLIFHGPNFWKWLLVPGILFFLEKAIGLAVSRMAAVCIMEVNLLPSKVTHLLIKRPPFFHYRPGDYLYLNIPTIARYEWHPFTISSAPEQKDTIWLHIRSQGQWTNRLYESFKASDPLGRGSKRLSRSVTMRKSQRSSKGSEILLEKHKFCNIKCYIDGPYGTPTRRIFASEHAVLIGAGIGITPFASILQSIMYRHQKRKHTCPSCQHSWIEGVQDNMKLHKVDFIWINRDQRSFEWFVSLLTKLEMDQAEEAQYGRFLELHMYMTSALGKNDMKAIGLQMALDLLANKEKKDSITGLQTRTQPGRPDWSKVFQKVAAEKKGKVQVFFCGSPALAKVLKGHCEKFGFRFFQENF
# Sequence of Torsin-1A (Homo sapiens) (O14656 whole entry, looked up): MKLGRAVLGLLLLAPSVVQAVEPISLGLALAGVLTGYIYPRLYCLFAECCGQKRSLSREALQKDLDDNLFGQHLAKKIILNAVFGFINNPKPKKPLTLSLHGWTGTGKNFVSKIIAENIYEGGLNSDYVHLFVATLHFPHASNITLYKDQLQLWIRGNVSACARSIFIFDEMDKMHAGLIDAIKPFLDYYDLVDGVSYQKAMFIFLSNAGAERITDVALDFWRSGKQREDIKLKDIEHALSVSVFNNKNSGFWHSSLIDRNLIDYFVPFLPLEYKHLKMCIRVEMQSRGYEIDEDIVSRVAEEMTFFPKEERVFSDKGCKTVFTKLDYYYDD
# Sequence of NADPH oxidase 2 (Homo sapiens) (P04839 whole entry, looked up): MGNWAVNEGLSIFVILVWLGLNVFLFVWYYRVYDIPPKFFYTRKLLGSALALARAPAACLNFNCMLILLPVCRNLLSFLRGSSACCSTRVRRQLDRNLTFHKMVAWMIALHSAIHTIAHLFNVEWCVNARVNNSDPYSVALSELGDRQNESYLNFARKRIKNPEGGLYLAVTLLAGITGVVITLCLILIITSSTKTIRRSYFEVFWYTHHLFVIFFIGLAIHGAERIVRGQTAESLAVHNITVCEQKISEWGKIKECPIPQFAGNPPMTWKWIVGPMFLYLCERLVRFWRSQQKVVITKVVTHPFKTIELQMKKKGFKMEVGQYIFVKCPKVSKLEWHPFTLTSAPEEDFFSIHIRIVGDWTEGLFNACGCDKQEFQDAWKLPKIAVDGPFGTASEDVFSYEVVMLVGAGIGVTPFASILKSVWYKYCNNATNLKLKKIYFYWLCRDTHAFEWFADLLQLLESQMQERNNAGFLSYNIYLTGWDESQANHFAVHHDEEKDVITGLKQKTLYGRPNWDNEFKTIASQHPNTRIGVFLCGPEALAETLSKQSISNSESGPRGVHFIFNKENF
# Sequence of Streptavidin (Streptomyces avidinii) (P22629 whole entry, looked up): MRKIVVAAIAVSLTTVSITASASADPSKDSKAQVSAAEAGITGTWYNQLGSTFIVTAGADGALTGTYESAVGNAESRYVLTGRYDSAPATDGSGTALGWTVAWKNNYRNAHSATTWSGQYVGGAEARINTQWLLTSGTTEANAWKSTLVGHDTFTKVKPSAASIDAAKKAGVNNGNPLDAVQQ
# Sequence of NADPH oxidase 4 (Homo sapiens) (Q9NPH5 whole entry, looked up): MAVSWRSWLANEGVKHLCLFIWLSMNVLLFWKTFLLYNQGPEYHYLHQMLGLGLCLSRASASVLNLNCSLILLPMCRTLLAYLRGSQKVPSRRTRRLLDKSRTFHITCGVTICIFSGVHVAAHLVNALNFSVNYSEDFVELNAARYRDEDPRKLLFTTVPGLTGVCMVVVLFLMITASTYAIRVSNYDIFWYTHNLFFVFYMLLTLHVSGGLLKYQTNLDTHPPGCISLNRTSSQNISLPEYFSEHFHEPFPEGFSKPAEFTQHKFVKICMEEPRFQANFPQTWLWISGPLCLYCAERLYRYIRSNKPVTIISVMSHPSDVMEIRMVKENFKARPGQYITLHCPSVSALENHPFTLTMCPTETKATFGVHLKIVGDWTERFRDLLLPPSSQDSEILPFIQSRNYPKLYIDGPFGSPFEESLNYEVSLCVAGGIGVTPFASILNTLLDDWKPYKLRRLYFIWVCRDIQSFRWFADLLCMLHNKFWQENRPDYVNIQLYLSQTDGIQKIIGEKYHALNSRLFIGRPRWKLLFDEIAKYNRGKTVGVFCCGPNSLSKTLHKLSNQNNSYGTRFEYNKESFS
smiles,measurement,setting,value
COC(=O)CC=C[C@@H](C)[C@@H](C=NO[C@H](C)c1cn([C@H](CO)Cc2ccccc2)nn1)NS(=O)(=O)c1ccc(C)cc1,composite z-score,[1],-0.0374
same,z-score,[2],-1.29 (inactive)
same,z-score,[3],0.92 (inactive)
same,z-score,[4],1.98 (inactive)
same,z-score,[5],0.767 (inactive)
same,composite z-score,[6],0.912
same,composite z-score,[7],-0.0531
same,composite z-score,[8],0.708
same,composite z-score,[9],1.8
same,composite z-score,[10],0.285
same,z-score,[11],-0.0528 (inactive)
same,composite z-score,[12],0.173
same,z-score,[13],2.17 (inactive)
same,z-score,[14],0.674 (inactive)
same,z-score,[15],0.605 (inactive)
same,z-score,[16],0.22 (inactive)
same,z-score,[17],-1.07
same,z-score,[18],0.679 (inactive)
same,z-score,[19],0.685 (inactive)
same,z-score,[20],-0.0369
CO[C@@H]1COC(=O)[C@@H](C)NC(=O)CC=C[C@@H](C)[C@H](NS(=O)(=O)c2ccc(C)cc2)COC(=O)[C@H](C)NC(=O)CC=C[C@H]1C,composite z-score,[1],-0.0222
same,z-score,[2],0.806 (inactive)
same,z-score,[3],0.829 (inactive)
same,z-score,[4],0.881 (inactive)
same,z-score,[5],-0.314 (inactive)
same,composite z-score,[6],-0.967
same,composite z-score,[7],-0.218
same,composite z-score,[8],1.31
same,composite z-score,[9],0.584
same,composite z-score,[10],1.33
same,z-score,[11],0.69 (inactive)
same,composite z-score,[12],-0.145
same,z-score,[13],0.079 (inactive)
same,z-score,[14],-0.121 (inactive)
same,z-score,[15],-0.361 (inactive)
same,z-score,[16],-0.0378 (inactive)
same,z-score,[17],-0.363
same,z-score,[18],0.931 (inactive)
same,z-score,[19],0.649 (inactive)
same,z-score,[20],-0.165
C[C@H]1COC(=O)[C@@H]2CCCN2C(=O)[C@@H](C)COC(=O)[C@H](Cc2ccccc2)NC1=O,composite z-score,[1],0.0398
same,z-score,[2],0.257 (inactive)
same,z-score,[3],-0.0355 (inactive)
same,z-score,[4],-0.468 (inactive)
same,z-score,[5],0.574 (inactive)
same,composite z-score,[6],0.0706
same,composite z-score,[7],-0.045
same,composite z-score,[8],0.146
same,composite z-score,[9],0.0507
same,composite z-score,[10],0.515
same,z-score,[11],-0.0891 (inactive)
same,composite z-score,[12],-0.394
same,z-score,[13],0.115 (inactive)
same,z-score,[14],-0.29 (inactive)
same,z-score,[15],0.968 (inactive)
same,z-score,[16],0.22 (inactive)
same,z-score,[17],0.413
same,z-score,[18],-0.45 (inactive)
same,z-score,[19],-0.114 (inactive)
same,z-score,[20],-0.272
O=C1C=C[C@@H](O)[C@@H]2[C@@H]3C(=O)N(C[C@@H]4CCCO4)C(=O)[C@@H]3CC[C@@H]12,composite z-score,[1],-0.142
same,z-score,[2],-0.228 (inactive)
same,z-score,[3],0.477 (inactive)
same,z-score,[4],-0.295 (inactive)
same,z-score,[5],-0.593 (inactive)
same,composite z-score,[6],-0.029
same,composite z-score,[7],-0.0424
same,composite z-score,[8],0.294
same,composite z-score,[9],0.462
same,composite z-score,[10],0.159
same,z-score,[11],0.0413 (inactive)
same,composite z-score,[12],0.0313
same,z-score,[13],1.08 (inactive)
same,z-score,[14],0.979 (inactive)
same,z-score,[15],-0.0029 (inactive)
same,z-score,[16],0.281 (inactive)
same,z-score,[17],-0.382
same,z-score,[18],1.71 (inactive)
same,z-score,[19],-0.0876 (inactive)
same,z-score,[20],0.283
O=C1CCCC=C1C(CCc1ccccc1)OC(=O)c1ccc(Br)cc1 (stereo not given),composite z-score,[1],-0.223
same,z-score,[2],-3.61 (inactive)
same,z-score,[3],0.96 (inactive)
same,z-score,[4],0.111 (inactive)
same,z-score,[5],0.171 (inactive)
same,composite z-score,[6],0.0598
same,composite z-score,[7],-0.218
same,composite z-score,[8],-0.249
same,composite z-score,[9],0.0696
same,composite z-score,[10],-0.115
same,z-score,[11],-0.303 (inactive)
same,composite z-score,[12],0.16
same,z-score,[13],10.6 (active)
same,z-score,[14],0.748 (inactive)
same,z-score,[15],-0.295 (inactive)
same,z-score,[16],-0.364 (inactive)
same,z-score,[17],0.307
same,z-score,[18],1.36 (inactive)
same,z-score,[19],0.397 (inactive)
same,z-score,[20],-1.5
C=CC[C@@H]1C=C[C@H](ON=C(C)CCC(=O)OC[C@H]2O[C@H](c3ccccc3)C=C[C@@H]2Oc2ccc(OC)cc2)[C@@H](CO)O1,composite z-score,[1],-0.278
same,z-score,[2],-1.08 (inactive)
same,z-score,[3],-0.743 (inactive)
same,z-score,[4],-0.24 (inactive)
same,z-score,[5],-0.24 (inactive)
same,composite z-score,[6],-0.586
same,composite z-score,[7],-0.128
same,composite z-score,[8],-0.957
same,composite z-score,[9],-0.587
same,composite z-score,[10],-0.317
same,z-score,[11],0.871 (inactive)
same,composite z-score,[12],-0.291
same,z-score,[13],10.9 (active)
same,z-score,[14],1.25 (inactive)
same,z-score,[15],1.2 (inactive)
same,z-score,[16],0.637 (inactive)
same,z-score,[17],-0.0785
same,z-score,[18],-3.06 (inactive)
same,z-score,[19],0.605 (inactive)
same,z-score,[20],-2.79
CCOC(=O)[C@H](Cc1ccccc1)NC(=O)CCC1CC(OC(=O)NCc2cccc3ccccc23)CC2(CCCC(COC(=O)NCc3ccccc3)O2)O1 (stereo not given in full),composite z-score,[1],0.0636
same,z-score,[2],-5.15 (inactive)
same,z-score,[3],-1.29 (inactive)
same,z-score,[4],-0.977 (inactive)
same,z-score,[5],2.01 (inactive)
same,composite z-score,[6],0.376
same,composite z-score,[7],-0.0259
same,composite z-score,[8],-0.347
same,composite z-score,[9],0.0167
same,composite z-score,[10],0.58
same,z-score,[11],-1.32 (inactive)
same,composite z-score,[12],0.0935
same,z-score,[13],4.71 (inactive)
same,z-score,[14],0.55 (inactive)
same,z-score,[15],-0.562 (inactive)
same,z-score,[16],-0.2 (inactive)
same,z-score,[17],3.91
same,z-score,[18],-1.59 (inactive)
same,z-score,[19],-1.2 (inactive)
same,z-score,[20],-1.7
CCOC(=O)[C@H](CC(C)C)NC(=O)CCC1CC(OC(=O)NCCc2ccc(F)cc2)CC2(CCCC(COC(=O)NCCC(C)C)O2)O1 (stereo not given in full),composite z-score,[1],-0.0436
same,z-score,[2],-0.439 (inactive)
same,z-score,[3],0.288 (inactive)
same,z-score,[4],0.91 (inactive)
same,z-score,[5],-0.457 (inactive)
same,composite z-score,[6],2.06
same,composite z-score,[7],-0.0963
same,composite z-score,[8],-0.239
same,composite z-score,[9],0.204
same,composite z-score,[10],0.318
same,z-score,[11],-1.14 (inactive)
same,composite z-score,[12],0.0451
same,z-score,[13],6.28 (inactive)
same,z-score,[14],0.267 (inactive)
same,z-score,[15],0.0542 (inactive)
same,z-score,[16],0.0517 (inactive)
same,z-score,[17],-0.326
same,z-score,[18],1.26 (inactive)
same,z-score,[19],-1.27 (inactive)
same,z-score,[20],-0.8
CCOC(=O)[C@H](Cc1ccccc1)NC(=O)CCC1CC(OC(=O)NCc2cccc3ccccc23)CC2(CCCC(COC(=O)NCC(c3ccccc3)c3ccccc3)O2)O1 (stereo not given in full),composite z-score,[1],0.177
same,z-score,[2],-1.43 (inactive)
same,z-score,[3],-0.873 (inactive)
same,z-score,[4],0.286 (inactive)
same,z-score,[5],0.155 (inactive)
same,composite z-score,[6],0.164
same,composite z-score,[7],-0.154
same,composite z-score,[8],0.45
same,composite z-score,[9],0.0748
same,composite z-score,[10],0.613
same,z-score,[11],-0.0812 (inactive)
same,composite z-score,[12],-0.116
same,z-score,[13],9.16 (active)
same,z-score,[14],1.24 (inactive)
same,z-score,[15],-1.06 (inactive)
same,z-score,[16],-0.343 (inactive)
same,z-score,[17],0.704
same,z-score,[18],0.782 (inactive)
same,z-score,[19],0.674 (inactive)
same,z-score,[20],0.347

# — PubChem BioAssay
